Results published in PubChem BioAssay (EPA / NIEHS).
Activity calls are given as the source filed them. Rule for the calls: active = hit-call score of the fitted dose curve at least 0.9, where 1 is the maximum; inactive = score below 0.9.

Legend:
[1] = BSK_KF3CT_SRB: Viability Assessment in the BioMAP Diversity Plus: KF3CT Assay (AID 2283069); conditions: primary human keratinocytes with fibroblasts
Procedure, shortened: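 Overt cytotoxicity is assessed as total protein by sulforhodamine B staining in parallel human skin co-cultures at 24 h after dosing. DMSO serves as negative control and baseline.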

[2] = read-out: Interleukin-1 alpha (IL1a), IL1A (gene 3552); assay: BSK_KF3CT_IL1a: BioMAP Diversity Plus: KF3CT Assay for Interleukin-1 alpha (IL1a) Biomarker Activity (AID 2283070); conditions: primary human keratinocytes with fibroblasts; actives raise or lower the signal
Procedure, shortened: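 Readout is IL-1a level by ELISA, compared bidirectionally with DMSO as baseline. Cells: human keratinocytes co-cultured with foreskin fibroblasts, harvested 24 h post-dose.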

[3] = read-out: TIMP metallopeptidase inhibitor 2 (TIMP2), TIMP2 (gene 7077); assay: BSK_KF3CT_TIMP2: BioMAP Diversity Plus: KF3CT Assay for TIMP metallopeptidase inhibitor 2 (TIMP2) Biomarker Activity (AID 2283071); conditions: primary human keratinocytes with fibroblasts; actives raise or lower the signal
Procedure, shortened: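 Measurements come from ELISA detection of TIMP-2 at 24 hours in a dosed human keratinocyte and foreskin fibroblast co-culture. DMSO serves as negative control and baseline.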

[4] = read-out: Transforming growth factor beta 1 (TGFb1), TGFB1 (gene 7040); assay: BSK_KF3CT_TGFb1: BioMAP Diversity Plus: KF3CT Assay for Transforming growth factor beta 1 (TGFb1) Biomarker Activity (AID 2283072); conditions: primary human keratinocytes with fibroblasts; actives raise or lower the signal
Procedure, shortened: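 TGF-b1 ELISA on a 24 h dosed co-culture of human keratinocytes and foreskin fibroblasts; cytotoxicity tracked in parallel cultures by SRB staining.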

[5] = read-out: C-C motif chemokine 2 (Homo sapiens) (UniProt P13500); assay: BSK_KF3CT_MCP1: BioMAP Diversity Plus: KF3CT Assay for Monocyte Chemoattractant Protein 1 (MCP1/CCL2) Biomarker Activity (AID 2283073); conditions: primary human keratinocytes with fibroblasts; actives raise or lower the signal
Procedure, shortened: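 ELISA read-out of MCP-1, 24 h post-dose, in primary human skin keratinocytes co-cultured with fibroblasts. Parallel SRB staining monitors cytotoxicity; changes fitted both directions relative to DMSO.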

[6] = read-out: Matrix Metallopeptidase 9 (MMP9), MMP9 (gene 4318); assay: BSK_KF3CT_MMP9: BioMAP Diversity Plus: KF3CT Assay for Matrix Metallopeptidase 9 (MMP9) Biomarker Activity (AID 2283074); conditions: primary human keratinocytes with fibroblasts; actives raise or lower the signal;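 for AC50: MMP9 protein level quantified by ELISA in the co-culture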
Procedure, shortened: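 Values come from bidirectional fitting relative to DMSO of MMP-9 levels, which were measured by ELISA. Measurements were taken 24 h after chemical dosing of a keratinocyte and foreskin fibroblast co-culture.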

[7] = read-out: urokinase plasminogen activator (uPA), PLAU (gene 5328); assay: BSK_KF3CT_uPA: BioMAP Diversity Plus: KF3CT Assay for urokinase plasminogen activator (uPA) Biomarker Activity (AID 2283075); conditions: primary human keratinocytes with fibroblasts; actives raise or lower the signal
Procedure, shortened: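 Values derive from bidirectional fitting against DMSO controls. Keratinocyte/foreskin fibroblast co-cultures received chemical; 24 h later uPA was detected by ELISA, with SRB total-protein staining in parallel wells for overt cytotoxicity.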

CD40, CD40 (gene 958) [8] = assay: BSK_LPS_CD40: BioMAP Diversity Plus: LPS Assay for CD40 Biomarker Activity (AID 2283076); conditions: primary human HUVEC with PBMC; actives raise or lower the signal
Procedure, shortened: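 In the LPS system of human endothelial cells with peripheral blood mononuclear cells, CD40 levels were read by ELISA 24 h post-treatment. Signal changes in either direction were fitted against the DMSO baseline, with parallel SRB protein staining.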

[9] = read-out: E-selectin (Homo sapiens) (UniProt P16581); assay: BSK_LPS_Eselectin: BioMAP Diversity Plus: LPS Assay for Eselectin Biomarker Activity (AID 2283077); conditions: primary human HUVEC with PBMC; actives raise or lower the signal
Procedure, shortened: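 E-selectin ELISA on LPS-stimulated endothelial cell/PBMC co-cultures, read 24 h post-treatment; gains and losses fitted against DMSO. Parallel SRB staining (0.1% SRB after 10% TCA fixation, 560 nm) flags overt cytotoxicity.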

[10] = read-out: Interleukin-8 (IL8), CXCL8 (gene 3576); assay: BSK_LPS_IL8: BioMAP Diversity Plus: LPS Assay for Interleukin-8 (IL8) Biomarker Activity (AID 2283078); conditions: primary human HUVEC with PBMC; actives raise or lower the signal
Procedure, shortened: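 ELISA read-out of IL-8 after 24 h chemical treatment of LPS-activated endothelial/PBMC human primary co-cultures. Changes either up or down relative to DMSO; overt cytotoxicity checked by sulforhodamine B staining in parallel wells.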

[11] = BSK_LPS_SRB: Viability Assessment in the BioMAP Diversity Plus: LPS Assay (AID 2283079); conditions: primary human HUVEC with PBMC;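 note: total protein by sulforhodamine B absorbance as a cytotoxicity measure; measured one day after compound addition; fitted in both directions against DMSO so loss or gain of signal counts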
Procedure, shortened: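 SRB viability endpoint: cells fixed with 10% TCA, stained with 0.1% SRB, read at 560 nm, 24 h post-dose. HUVEC/PBMC co-culture; signal change in either direction scored relative to DMSO.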

[12] = read-out: Interleukin-1 alpha (IL1a), IL1A (gene 3552); assay: BSK_LPS_IL1a: BioMAP Diversity Plus: LPS Assay for Interleukin-1 alpha (IL1a) Biomarker Activity (AID 2283080); conditions: primary human HUVEC with PBMC; actives raise or lower the signal
Procedure, shortened: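 Readout is IL-1a level by ELISA, 24 h post-dose, fitted as gain or loss relative to DMSO. System: LPS-activated human primary co-culture of vascular endothelium and peripheral blood mononuclear cells, with parallel SRB total-protein cytotoxicity.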

[13] = read-out: Monocyte Chemoattractant Protein-1 (MCP1), CCL2 (gene 6347); assay: BSK_LPS_MCP1: BioMAP Diversity Plus: LPS Assay for Monocyte Chemoattractant Protein-1 (MCP1) Biomarker Activity (AID 2283081); conditions: primary human HUVEC with PBMC; actives raise or lower the signal
Procedure, shortened: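 Secreted MCP-1 read by ELISA at 24 h post-dosing in an LPS-activated co-culture of endothelial cells with peripheral blood mononuclear cells. Fits run in both directions, DMSO as baseline; parallel SRB staining tracks overt cytotoxicity.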

[14] = BSK_LPS_PGE2: BioMAP Diversity Plus: LPS Assay for Prostaglandin E2 (PGE2) Biomarker Activity (AID 2283082); conditions: primary human HUVEC with PBMC; actives raise or lower the signal
Procedure, shortened: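 Primary human endothelial cells and blood mononuclear cells, co-cultured with LPS, receive test chemical; PGE2 ELISA follows at 24 h, with SRB-stained parallel cultures flagging cytotoxicity.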

[15] = read-out: Macrophage colony-stimulating factor (MCSF), CSF1 (gene 1435); assay: BSK_LPS_MCSF: BioMAP Diversity Plus: LPS Assay for Macrophage colony-stimulating factor (MCSF) Biomarker Activity (AID 2283083); conditions: primary human HUVEC with PBMC; actives raise or lower the signal
Procedure, shortened: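 Bidirectional fitting against DMSO was applied to M-CSF levels read by ELISA at 24 h post-dose. The system pairs human umbilical vein endothelium with peripheral blood mononuclear cells; parallel SRB staining tracked cytotoxicity.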

[16] = read-out: Tissue Factor, F3 (gene 2152); assay: BSK_LPS_TissueFactor: BioMAP Diversity Plus: LPS Assay for Tissue Factor Biomarker Activity (AID 2283084); conditions: primary human HUVEC with PBMC; actives raise or lower the signal
Procedure, shortened: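 Compound was added to an endothelial cell/PBMC co-culture, and after 24 h tissue factor (CD142) was read by ELISA. Gain or loss of signal was fitted against a DMSO baseline, and parallel SRB staining (560 nm) tracked overt cytotoxicity.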

[17] = read-out: Tumor necrosis factor (Homo sapiens) (UniProt P01375); assay: BSK_LPS_TNFa: BioMAP Diversity Plus: LPS Assay for Tumour Necrosis Factor alpha (TNFa) Biomarker Activity (AID 2283085); conditions: primary human HUVEC with PBMC; actives raise or lower the signal
Procedure, shortened: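 ELISA-based TNFa endpoint in a human endothelial–PBMC co-culture sampled 24 h post-exposure. Curves were fitted in both directions using DMSO as baseline of activity.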

[18] = read-out: Vascular cell adhesion molecule 1 (VCAM1), VCAM1 (gene 7412); assay: BSK_LPS_VCAM1: BioMAP Diversity Plus: LPS Assay for Vascular cell adhesion molecule 1 (VCAM1) Biomarker Activity (AID 2283086); conditions: primary human HUVEC with PBMC; actives raise or lower the signal
Procedure, shortened: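 Measured by ELISA: VCAM-1 in LPS-activated HUVEC/PBMC co-cultures 24 h after treatment. Values reflect bidirectional fitting with DMSO as baseline.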

CD38, CD38 (gene 952) = assay: BSK_SAg_CD38: BioMAP Diversity Plus: SAg Assay for CD38 Biomarker Activity (AID 2283087); conditions: primary human HUVEC with PBMC; actives raise or lower the signal
Procedure, shortened: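 Measures CD38 on a human endothelial/PBMC co-culture driven by SEB and TSST-1, 24 h after compound exposure, using ELISA with fluorescence detection; DMSO defines baseline for bidirectional curve fitting.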

CD40, CD40 (gene 958) [19] = assay: BSK_SAg_CD40: BioMAP Diversity Plus: SAg Assay for CD40 Biomarker Activity (AID 2283088); conditions: primary human HUVEC with PBMC; actives raise or lower the signal
Procedure, shortened: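 CD40 is measured by fluorescence ELISA in an endothelial/PBMC primary human co-culture at 24 h post-dose. Fitting is bidirectional, DMSO baseline. Parallel SRB staining (560 nm) flags cytotoxicity.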

Measured: AC50

Sequence of Tumor necrosis factor (Homo sapiens) (P01375 whole entry, looked up): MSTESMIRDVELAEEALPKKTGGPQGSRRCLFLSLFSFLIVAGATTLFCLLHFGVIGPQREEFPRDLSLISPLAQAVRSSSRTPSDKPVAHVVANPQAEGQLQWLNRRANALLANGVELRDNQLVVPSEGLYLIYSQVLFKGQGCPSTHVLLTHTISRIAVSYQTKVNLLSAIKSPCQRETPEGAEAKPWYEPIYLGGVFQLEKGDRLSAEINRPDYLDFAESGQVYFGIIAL
Sequence of E-selectin (Homo sapiens) (P16581 whole entry, looked up): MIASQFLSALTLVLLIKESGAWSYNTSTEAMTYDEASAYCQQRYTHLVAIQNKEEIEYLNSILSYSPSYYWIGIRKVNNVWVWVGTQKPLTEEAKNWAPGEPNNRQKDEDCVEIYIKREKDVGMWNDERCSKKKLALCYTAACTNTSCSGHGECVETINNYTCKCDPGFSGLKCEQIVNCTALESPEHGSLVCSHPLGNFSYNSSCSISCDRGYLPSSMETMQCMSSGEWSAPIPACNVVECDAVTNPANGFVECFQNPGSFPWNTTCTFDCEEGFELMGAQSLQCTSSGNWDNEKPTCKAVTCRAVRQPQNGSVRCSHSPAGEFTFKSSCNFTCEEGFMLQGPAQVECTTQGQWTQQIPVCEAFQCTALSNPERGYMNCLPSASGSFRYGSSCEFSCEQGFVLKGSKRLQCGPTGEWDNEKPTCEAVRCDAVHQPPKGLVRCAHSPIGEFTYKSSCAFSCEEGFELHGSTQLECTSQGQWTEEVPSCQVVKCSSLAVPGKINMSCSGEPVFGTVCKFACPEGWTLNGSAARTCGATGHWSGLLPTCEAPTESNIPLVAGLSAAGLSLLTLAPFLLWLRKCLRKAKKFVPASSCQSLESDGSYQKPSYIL

O=P(OCC(Br)CBr)(OCC(Br)CBr)OCC(Br)CBr (centres undefined)
active: [6] 21.1 µM
inactive: all other assays above

CCCCOCCOP(=O)(OCCOCCCC)OCCOCCCC
active: [4] 16 nM
not listed: [6]
inactive: all other assays above

CSC(C)(C)C=NO
not listed: [7]
inactive: all other assays above

c1ccc(OP(Oc2ccccc2)Oc2ccccc2)cc1
not listed: [7]
inactive: all other assays above

CCCCN(CCCC)N=O
not listed: [6]
inactive: all other assays above

N#Cc1cc([N+](=O)[O-])ccc1N
not listed: [6] | [7]
inactive: all other assays above

CN(C)C(=O)Cl
inactive: all assays above
